# Bioassay records (PubChem)
# BAZ2B inh: inhibitors of human BAZ2B bromodomain; 360,000 tested, 4.4% active; AlphaScreen BAZ2B-H3K14Ac peptide displacement; Q9UIF8; Potency, µM (titrated, usually from 114 µM), without a hit: at the top dose activity change, negative = inhibition, most hits filed as inhibitors; further: potency means the concentration at half of the fitted maximal effect; on the % scale 0 is the no-effect control and ±100 the full control effect; nearly all actives have a fitted effect of over 60% in size
#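 AlphaScreen displacement of biotin-H3(5-23)K14Ac peptide (50 nM final) from BAZ2B (50 nM final) in PBS pH 7.4, 0.01% Tween-20; complex preformed 30 min RT, then compounds (top 110 uM) 30 min RT, beads 20 min dark.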
# KDM4E inh: JMJD2E (human) inhibition; JMJD2E catalytic domain, FDH-coupled NADH fluorescence (FDH is formaldehyde dehydrogenase); 230,000 tested, 1.6% active; Potency, µM (series often up to 57.1 µM), for the others: at the highest dose activity change, negative = inhibition, usual class: inhibitors; B2RXH2; AID 2147; active means well fitted inhibition curve with a large enough effect, not every such curve was filed as active; inconclusive means small, poorly fitted or top-dose-only effect, or another doubt; inactive means no such curve, though single readings can be large or run the other way;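 further: potency means the concentration at half of the fitted maximal effect; 0% = wells with enzyme and -100% = buffer wells without enzyme; nearly all actives have a fitted effect of over 50% in size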
# Target sequence (B2RXH2 1-337 limits assumed): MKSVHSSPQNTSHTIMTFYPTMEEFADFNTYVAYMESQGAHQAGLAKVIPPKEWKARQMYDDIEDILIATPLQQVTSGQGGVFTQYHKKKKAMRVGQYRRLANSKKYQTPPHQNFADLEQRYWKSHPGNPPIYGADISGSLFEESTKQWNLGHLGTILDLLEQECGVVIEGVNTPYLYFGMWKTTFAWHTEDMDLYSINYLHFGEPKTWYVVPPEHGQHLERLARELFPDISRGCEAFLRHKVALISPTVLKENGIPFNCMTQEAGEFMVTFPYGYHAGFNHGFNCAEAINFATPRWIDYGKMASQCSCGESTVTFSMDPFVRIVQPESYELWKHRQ
# HP1b binding inh: blocks HP1-beta chromodomain binding to methylated histone tails; P83916; AlphaScreen HP1-beta / biotin-H3K9me3 peptide binding; Potency, µM (series often up to 114 µM), for the others: at the top dose activity change, negative = inhibition, most hits filed as inhibitors; 390,000 tested, 0.56% active; further: potency means the concentration at half of the fitted maximal effect; nearly all actives have a fitted effect of over 70% in size
# Target sequence (P83916 whole entry, looked up): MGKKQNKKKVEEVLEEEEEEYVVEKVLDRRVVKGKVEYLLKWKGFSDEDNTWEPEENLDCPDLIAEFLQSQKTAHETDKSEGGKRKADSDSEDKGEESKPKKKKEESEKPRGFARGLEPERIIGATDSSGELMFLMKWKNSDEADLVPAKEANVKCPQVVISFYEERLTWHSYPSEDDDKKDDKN
#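 AlphaScreen: HP1-beta (50 nM) preformed 30 min with biotin-H3(1-18)K9me3 peptide (50 nM) in PBS pH 7.4, 0.01% Tween-20. Compound added for 30 min at RT, then streptavidin donor/nickel chelate acceptor beads (10 ug/mL) for 30 min.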
# JMJD2A Tudor: blocks the human JMJD2A Tudor domain; 390,000 tested, 4.4% active; Potency, µM (highest dose often 114 µM), without a hit: at the highest dose activity change, negative = inhibition, usual class: inhibitors; AID 504339; O75164; AlphaScreen JMJD2A-Tudor / H3K4me3 peptide binding; further: potency means the concentration at half of the fitted maximal effect; on the % scale 0 is the no-effect control and ±100 the full control effect; nearly all actives have a fitted effect of over 50% in size
# L3MBTL1 block: inhibitors of human L3MBTL1 | Q9Y468 | AlphaScreen L3MBTL1–H3K9me1 peptide binding | 230,000 tested, 0.66% active | Potency, µM (doses to about 57.1 µM), without a hit: at the highest dose activity, negative = inhibition, hits mostly inhibitors; further: potency means the concentration at half of the fitted maximal effect; on the % scale 0 is the no-effect control and ±100 the full control effect; nearly all actives have a fitted effect of over 60% in size
#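 L3MBTL1 (50 nM) pre-complexed 30 min with biotinylated H3(1-15)K9me1 peptide (75 nM), then compounds added for 30 min at room temperature; AlphaScreen streptavidin donor/nickel chelate acceptor beads (10 ug/mL final) read after 30 min dark incubation.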
# PI5P4Ka inh: PI5P4K alpha (human) kinase inhibition. P48426. PI5P4Kalpha enzyme, ADP-Glo luminescence, 60 min; hits give low values. max response, %. 330,000 tested, 1.2% active. AID 652105; active means max response of -50% or lower; inconclusive means between -30% and -50%; inactive means -30% or higher; further: value at the top dose of about 77 µM; on the % scale 0 is the no-effect control and ±100 the full control effect
#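 qHTS, 1536-well: enzyme/substrate mix, compound by pin tool, 5 microM ATP final; RT 60 min; ADP-Glo reagents 1 (45 min) then 2 (30 min); luminescence.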
# * marks the source's active call; other numbers are inactive results; u = inconclusive; x = not tested or not shown; [ ] = another dose, or the depositor's remark. Rows were chosen to be rich in hits. Some 5.7% of all compounds tested hit in one or more screens of this group. Unless noted, the call rests on the fitted dose curve; in most records, active means well fitted inhibition curve with a large enough effect; inconclusive means small, poorly fitted or top-dose-only effect; inactive means no such curve, though single readings can be large or run the other way.
SMILES,BAZ2B inh,KDM4E inh,HP1b binding inh,JMJD2A Tudor,L3MBTL1 block,PI5P4Ka inh
O=[N+]([O-])c1ccccc1OCC(O)CN1CCN(CC(O)COc2ccccc2[N+](=O)[O-])CC1 (configuration not stated),4.8%,x,18.1%,-12.0%,41.1%,-0.5
O=C(Nc1ccc(C2=NCCN2)cc1)c1ccc(C(=O)Nc2ccc(C3=NCCN3)cc2)c(Cl)c1,-28.5%,-18.1%,u,56.2µM*,-20.1%,-9.4
O=C(O)C1Cc2ccccc2CN1S(=O)(=O)/C=C/c1ccccc1 (configuration not stated),79.4µM*,10.4%,37.8%,-15.2%,-4.6%,-2.5
O=S(=O)(NCc1nc2cccnc2n1Cc1ccccc1Cl)c1ccc2c(c1)CCCC2,-7.0%,x,19.9%[57 µM],-17.4%,x,x
COC(=O)CCC(=O)OC1(C)C(=O)C2=CN(CC(C)C)C(c3ccc(OC)cc3)=CC2=C(Br)C1=O (configuration not stated),39.8µM*,u,x,x,x,x
O=C(Nc1cccc(-c2cn3c(n2)SCC3)c1)c1ccc(Br)o1,56.2µM*,u,25.3%,-12.0%,-25.2%,-5.4
C/C=C(\C)CN1CCN(c2cc(C)ccc2C)CC1,-32.5%,5.9%,u,5.62µM*,-5.6%,x
CN(C(=O)Cc1ccccc1OC(=O)c1ccccc1)c1ccccc1I,x,x,23.1%,-8.3%,x,x
Cc1[nH]c2ccccc2c1/C=N/NC(=O)c1cc(C(C)(C)C)[nH]n1,70.8µM*,u,-3.8%,-23.5%,x,-15.3
CCCC[C@H](CC)CN1CN(C[C@@H](CC)CCCC)CC(C)(N)C1,x,0.2%[25.5 µM],x,x,x,x
COc1cc(/C=C(\C#N)C(=O)Nc2cccc(C(=O)O)c2)ccc1OCc1ccc(Cl)cc1,44.7µM*,x,1.9%,u,x,-10.2
OC1CCN(Cc2ccc(OCc3ccccc3)cc2)CC1,7.5%,x,13.0%,-15.8%,0.4%[2.29 µM],2.9
Cn1c(=O)c2ccccc2n2c(=S)[nH]nc12,-9.5%,x,79.4µM*,3.16µM*,x,-15.1
Cc1ccc(/C=C2/SC(=O)NC2=S)o1,50.1µM*,u,u,39.8µM*,x,-93.0*
Nc1c(C(=O)Nc2ccc(OC(F)(F)F)cc2)sc2nc(-c3ccncc3)ccc12,0.7%,x,49.4%,-1.0%,x,x
COc1cc2c(cc1OC)CN(c1nc(CN3CCCCC3)nc3sc4c(c13)CCCC4)CC2,u,-8.5%,0.1%,-34.4%,-23.3%,4.1
CCCn1c(O)c(C=Nc2ccccc2)sc1=S,-11.8%,4.1%,24.7%,-21.8%[11.4 µM],0.6%,14.9
CC1(C)Cc2ccccc2-c2n[nH]c(=S)n21,-16.2%,-5.0%,-1.9%,3.16µM*,-0.2%,x
COCCCNCCCCOc1ccc(Br)cc1C,u,u,u,20µM*,11.2%,-7.4
CCOC(=O)C(=CNc1cc(C(F)(F)F)ccc1N1CCOCC1)C(=O)OCC,9.6%,u,44.3%,6.4%,21.0%,3.0
O=S(=O)(c1ccc2ccccc2c1)N1CCN(C2CCN(Cc3ccccc3)CC2)CC1,28.2µM*,u,-46.2%,0.891µM*,x,x
C#CCOCCOCCOCCNc1nc(N2CCN(C(=O)[C@H](CCCCN)n3cc([C@@H](N)CO)nn3)CC2)nc(N2CCN(C(=O)[C@H](Cc3ccc(O)cc3)n3cc([C@@H](N)CC(C)C)nn3)CC2)n1,31.6µM*,-9.6%,26.0%,56.2µM*,-20.0%,-6.0
CCc1ccc(NC(=O)CCc2c(C)nc3nc(-c4cc(OC)cc(OC)c4)nn3c2C)cc1,-7.0%,x,32.9%,-31.3%,x,x
COc1cc(/C=C2\SC(c3ccccc3)=NC2=O)cc(Cl)c1O,35.5µM*,u,12.6µM*,6.31µM*,u,-98.7*
O=C(N/N=C/c1ccccn1)c1ccc(Cl)cc1,0.9%,x,23.5%,-28.3%,x,-4.0
SMILES,BAZ2B inh,KDM4E inh,HP1b binding inh,JMJD2A Tudor,L3MBTL1 block,PI5P4Ka inh
CC1(OC(=O)CCc2ccccc2)C(=O)C=C2C=C(c3ccc(C#N)cc3)N(Cc3ccccc3)C=C2C1=O (configuration not stated),u,15.8µM*,-19.2%,u,x,u
COc1ccc(/C=N/n2cnn(Cc3ccccc3Cl)c2=S)cc1,-34.0%,-16.6%,u,-4.2%,-18.1%,0.4
O=C(N/N=C/c1c(O)ccc2ccccc12)C(=O)N1CCCC1,x,x,x,x,x,-11.3
O=C(O)c1nc(-c2ccccc2)n(-c2ccccc2)n1,0.0%,-4.4%,28.9%,-13.2%,-4.8%,2.9
CCOc1ccccc1NC(=O)CCc1c(C)nc2cc(-c3ccccc3)nn2c1C,-1.2%,x,34.3%,7.7%,x,x
Cc1cc(-c2n[nH]c(=S)n2/N=C/c2ccc(Br)s2)n[nH]1,-37.5%,-4.8%,-25.3%,12.6µM*,-14.6%,-17.9
CC(=O)c1cccc(OCc2cc(C(=O)N(C)Cc3ccc(C)o3)no2)c1,-24.0%,x,u,79.4µM*,x,-19.4
CNC(=S)N/N=C(\C)c1cccc([N+](=O)[O-])c1,50.1µM*,-6.2%,-7.7%,-23.3%,-5.4%,-5.1
COc1ccc(-c2nnc(SCc3ccccn3)n2C)cc1,-2.5%,3.5%,-7.3%,-10.7%[11.4 µM],3.5%,-16.8
CCOC(=O)c1ccc(NC(=O)c2cc3c(n(-c4ccc(C)cc4)c2=O)CC(C)(C)CC3=O)cc1,-1.0%,x,35.6%,-16.6%,x,x
COCCNC(=S)N(CCc1c(C)[nH]c2ccc(C)cc12)Cc1ccco1,35.5µM*,9.5%,-15.5%,u,-28.8%,-5.7
COc1ccc(OC)c(/C=N/NC(=O)c2[nH]nc3c2CCc2ccccc2-3)c1,-2.4%,u,54.8%,-7.9%,9.3%,-50.5*
CC(C)CCC(CCNCc1ccccn1)c1ccc2c(c1)OCO2 (configuration not stated),56.2µM*,x,9.5%,39.8µM*,x,4.2
COc1ccccc1NC(=O)C1CCN(S(=O)(=O)c2ccc3[nH]c4c(c3c2)CCCCC4)CC1,-11.3%,x,37.3%,-29.9%,x,x
Cc1cc(/C=C2/NC(=O)NC2=O)c(C)n1-c1ccc(C#N)cc1,u,u,-15.4%,-16.5%[11.4 µM],x,u
CC(=O)N1CCc2c(sc(NC(=O)c3ccc([N+](=O)[O-])o3)c2C#N)C1,56.2µM*,-7.6%,u,u,-20.3%,u
COc1cccc(/C=N/N2CCN(c3ccccc3OC)CC2)c1,u,-2.9%,-24.0%,44.7µM*,-16.8%,x
Cc1ccc(Cn2ncc(Cl)c(Cl)c2=O)cc1,3.2%,6.5%,61.0%,8.8%,6.9%,-18.0
CCS(=O)(=O)N1CCC(c2nc3ccccc3[nH]2)CC1,-1.8%[57.1 µM],x,26.0%,-1.8%,x,4.0
Cc1ccc(S(=O)(=O)Nc2ccc(N=Nc3ccc(O)cc3)cc2)cc1,44.7µM*,4.8%,u,u,-7.9%,-14.0
Fc1ccccc1-c1csc(=Nc2cccnc2)n1CCCn1ccnc1,44.7µM*,1.4%,-19.0%,u,-17.4%,5.1
